One sequence from publication PMC7862700, “An all-to-all approach to the identification of sequence-specific readers for epigenetic DNA modifications on cytosine” can be followed below.

Holding throughout (test): DAPPL (digital affinity profiling via proximity ligation, sequencing); 10 mM Tris-HCl pH 7.5, 50 mM NaCl, 1 mM DTT, 4% glycerol, room temperature, 30 min; GST-TFs on glutathione beads, 16-mer random dsDNA library, 0.1% formaldehyde crosslink after washing; high values mean tight binding
Common to all, as to conditions: protein: recombinant; tags: N-terminal GST; dsDNA, one strand shown

In assay [1] the target is T1, ELK1 (Homo sapiens, UniProt P19419 1-428).
T1 sequence: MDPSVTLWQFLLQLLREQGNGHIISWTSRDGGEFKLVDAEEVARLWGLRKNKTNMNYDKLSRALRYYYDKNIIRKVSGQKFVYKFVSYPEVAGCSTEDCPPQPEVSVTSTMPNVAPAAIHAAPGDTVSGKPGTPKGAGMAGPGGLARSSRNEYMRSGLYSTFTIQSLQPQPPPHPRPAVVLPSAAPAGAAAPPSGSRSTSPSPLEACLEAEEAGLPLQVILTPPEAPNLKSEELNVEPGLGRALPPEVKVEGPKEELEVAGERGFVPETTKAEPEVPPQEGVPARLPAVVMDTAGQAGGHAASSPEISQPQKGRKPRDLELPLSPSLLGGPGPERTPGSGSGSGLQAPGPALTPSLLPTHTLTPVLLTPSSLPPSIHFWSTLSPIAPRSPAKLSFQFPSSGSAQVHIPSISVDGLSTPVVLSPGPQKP
An outline of the steps: (§1)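 Each value of binding signal is a hexamer's read frequency for a factor divided by the same hexamer's frequency in the tag-only sample. Barcoded, bead-captured GST fusions of human transcription factors made in yeast were pooled with that sample and incubated with 200 nmole of a random double-stranded 16-mer DNA library in Tris/NaCl/DTT/glycerol buffer at room temperature for 30 min. Washing, 0.1% formaldehyde crosslinking, proximity ligation, PCR and Illumina NextSeq500 sequencing followed.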

For assay [2], the target named is T2, ERG (Homo sapiens, UniProt P11308 1-479).
T2 sequence: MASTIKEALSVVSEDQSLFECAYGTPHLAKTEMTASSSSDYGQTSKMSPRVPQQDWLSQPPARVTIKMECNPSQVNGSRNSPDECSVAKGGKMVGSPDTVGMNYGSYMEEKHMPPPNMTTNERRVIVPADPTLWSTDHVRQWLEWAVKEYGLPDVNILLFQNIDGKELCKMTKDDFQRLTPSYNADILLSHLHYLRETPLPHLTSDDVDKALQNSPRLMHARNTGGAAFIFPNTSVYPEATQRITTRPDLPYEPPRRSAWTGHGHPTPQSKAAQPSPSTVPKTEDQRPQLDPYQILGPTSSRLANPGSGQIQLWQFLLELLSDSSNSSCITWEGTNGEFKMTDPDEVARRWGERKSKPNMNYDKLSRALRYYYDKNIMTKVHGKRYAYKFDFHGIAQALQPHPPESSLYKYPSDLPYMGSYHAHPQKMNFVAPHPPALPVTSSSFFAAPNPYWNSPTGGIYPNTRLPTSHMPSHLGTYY
An outline of the steps: as §1

Assay [3] has as its target T3, EHF (Homo sapiens, UniProt Q9NZC4 1-300).
T3 sequence: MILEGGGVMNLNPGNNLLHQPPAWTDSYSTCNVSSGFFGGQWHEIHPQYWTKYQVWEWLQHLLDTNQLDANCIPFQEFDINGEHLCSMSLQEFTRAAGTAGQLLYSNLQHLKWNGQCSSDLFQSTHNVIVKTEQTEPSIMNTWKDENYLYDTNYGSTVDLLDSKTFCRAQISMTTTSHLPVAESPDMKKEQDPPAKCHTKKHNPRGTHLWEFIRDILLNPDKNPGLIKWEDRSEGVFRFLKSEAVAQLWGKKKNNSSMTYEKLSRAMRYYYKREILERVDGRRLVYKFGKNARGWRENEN
The method, boiled down: as §1

Assay [4] deals with SPI1 (Homo sapiens, UniProt P17947 1-270). The method, boiled down:
as §1

In assay [5] the target is SPIB (Homo sapiens, UniProt Q01892 1-262). An outline of the steps: as §1
SPIB, sequence (Q01892 whole entry): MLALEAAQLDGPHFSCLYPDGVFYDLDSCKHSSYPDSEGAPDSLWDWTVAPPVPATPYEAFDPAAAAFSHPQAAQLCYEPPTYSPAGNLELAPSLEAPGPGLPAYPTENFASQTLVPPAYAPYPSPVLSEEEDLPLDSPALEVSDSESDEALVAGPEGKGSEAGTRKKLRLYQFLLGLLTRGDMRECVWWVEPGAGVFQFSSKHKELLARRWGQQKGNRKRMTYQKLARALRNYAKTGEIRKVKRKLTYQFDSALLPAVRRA
Assay [6] has as its target ETV5 (Homo sapiens, UniProt P41161 1-510). The method, boiled down:
as §1

For assay [7], the target named is T4, SPIC (Homo sapiens, UniProt Q8N5J4 1-248).
T4 sequence: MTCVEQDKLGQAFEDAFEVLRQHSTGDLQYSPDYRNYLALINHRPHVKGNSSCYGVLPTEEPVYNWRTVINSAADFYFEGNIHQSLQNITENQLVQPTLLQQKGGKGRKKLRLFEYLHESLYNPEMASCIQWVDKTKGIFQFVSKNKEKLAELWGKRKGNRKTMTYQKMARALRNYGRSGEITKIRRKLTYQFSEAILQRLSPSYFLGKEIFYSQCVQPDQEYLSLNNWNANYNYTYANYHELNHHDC
The method, boiled down:
as §1

For assay [8], the target named is ELF4 (Homo sapiens, UniProt Q99607 1-663). The method, boiled down:
as §1

The target of assay [9] is T5, ELK4 (Homo sapiens, UniProt P28324-2 1-405).
T5 sequence: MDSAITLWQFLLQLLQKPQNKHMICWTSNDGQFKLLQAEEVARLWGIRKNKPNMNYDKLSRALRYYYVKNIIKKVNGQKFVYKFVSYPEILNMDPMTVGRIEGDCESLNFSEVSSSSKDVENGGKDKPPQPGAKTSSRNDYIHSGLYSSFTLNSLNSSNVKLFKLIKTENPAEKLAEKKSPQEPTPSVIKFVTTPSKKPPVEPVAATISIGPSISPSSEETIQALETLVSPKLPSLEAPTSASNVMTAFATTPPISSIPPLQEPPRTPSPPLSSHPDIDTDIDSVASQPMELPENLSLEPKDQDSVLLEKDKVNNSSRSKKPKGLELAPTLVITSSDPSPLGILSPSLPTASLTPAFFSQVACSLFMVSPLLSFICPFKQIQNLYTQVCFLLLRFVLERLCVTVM
An outline of the steps:
as §1

Assay [10] deals with T6, ELF3 (Homo sapiens, UniProt P78545 1-371).
T6 sequence: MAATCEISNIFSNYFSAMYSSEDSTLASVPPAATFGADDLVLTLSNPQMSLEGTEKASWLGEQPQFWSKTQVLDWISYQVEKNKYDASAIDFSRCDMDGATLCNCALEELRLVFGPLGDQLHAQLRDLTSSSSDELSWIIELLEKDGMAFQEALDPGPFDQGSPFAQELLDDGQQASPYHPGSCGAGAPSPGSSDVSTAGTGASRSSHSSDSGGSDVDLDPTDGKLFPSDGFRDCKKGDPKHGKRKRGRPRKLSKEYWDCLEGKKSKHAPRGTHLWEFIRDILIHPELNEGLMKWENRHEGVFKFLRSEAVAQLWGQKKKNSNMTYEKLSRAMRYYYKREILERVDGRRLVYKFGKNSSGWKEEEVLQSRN
The method, boiled down:
as §1

Assay [11] concerns the target T7, ERF (Homo sapiens, UniProt P50548 1-548).
T7 sequence: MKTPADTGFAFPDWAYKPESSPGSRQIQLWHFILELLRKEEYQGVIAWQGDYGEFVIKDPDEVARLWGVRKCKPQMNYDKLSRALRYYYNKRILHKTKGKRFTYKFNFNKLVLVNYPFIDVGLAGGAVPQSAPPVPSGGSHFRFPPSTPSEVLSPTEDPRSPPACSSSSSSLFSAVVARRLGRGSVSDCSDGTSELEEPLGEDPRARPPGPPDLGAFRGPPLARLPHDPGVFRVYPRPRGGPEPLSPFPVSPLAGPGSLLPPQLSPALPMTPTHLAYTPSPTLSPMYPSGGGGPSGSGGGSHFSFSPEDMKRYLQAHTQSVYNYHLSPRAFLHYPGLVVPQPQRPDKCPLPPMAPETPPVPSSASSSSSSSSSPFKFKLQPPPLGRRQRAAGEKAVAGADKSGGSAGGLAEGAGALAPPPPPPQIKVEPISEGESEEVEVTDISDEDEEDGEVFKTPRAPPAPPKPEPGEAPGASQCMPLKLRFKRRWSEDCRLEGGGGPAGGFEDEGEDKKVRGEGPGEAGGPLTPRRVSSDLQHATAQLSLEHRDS
An outline of the steps: as §1

For assay [12], the target named is T8, ETV3L (Homo sapiens, UniProt Q6ZN32 1-361).
T8 sequence: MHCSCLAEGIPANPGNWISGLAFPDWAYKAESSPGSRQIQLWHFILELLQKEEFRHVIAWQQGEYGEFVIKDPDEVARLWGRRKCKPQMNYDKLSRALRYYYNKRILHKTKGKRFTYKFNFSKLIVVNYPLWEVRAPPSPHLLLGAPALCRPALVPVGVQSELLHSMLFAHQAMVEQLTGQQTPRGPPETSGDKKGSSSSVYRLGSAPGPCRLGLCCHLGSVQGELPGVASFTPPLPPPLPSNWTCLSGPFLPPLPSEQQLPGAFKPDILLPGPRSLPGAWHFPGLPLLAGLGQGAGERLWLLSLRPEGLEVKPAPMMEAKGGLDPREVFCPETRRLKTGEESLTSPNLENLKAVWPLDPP
An outline of the steps: as §1

In assay [13] the target is T9, ETS2 (Homo sapiens, UniProt P15036 1-469).
T9 sequence: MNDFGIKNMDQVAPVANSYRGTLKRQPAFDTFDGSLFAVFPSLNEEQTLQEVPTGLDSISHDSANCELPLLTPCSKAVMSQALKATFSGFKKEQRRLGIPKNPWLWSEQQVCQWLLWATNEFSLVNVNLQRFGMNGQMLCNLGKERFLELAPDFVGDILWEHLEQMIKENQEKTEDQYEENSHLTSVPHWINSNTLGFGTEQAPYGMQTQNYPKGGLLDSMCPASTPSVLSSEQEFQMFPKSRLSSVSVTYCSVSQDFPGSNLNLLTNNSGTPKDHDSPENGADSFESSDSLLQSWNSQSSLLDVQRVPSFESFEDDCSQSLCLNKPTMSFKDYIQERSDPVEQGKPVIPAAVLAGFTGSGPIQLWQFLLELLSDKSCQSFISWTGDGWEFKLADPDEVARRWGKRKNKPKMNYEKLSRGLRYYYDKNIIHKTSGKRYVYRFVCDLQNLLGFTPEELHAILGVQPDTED
The method, boiled down: as §1

For assay [14], the target named is T10, SPDEF (Homo sapiens, UniProt O95238 1-335).
T10 sequence: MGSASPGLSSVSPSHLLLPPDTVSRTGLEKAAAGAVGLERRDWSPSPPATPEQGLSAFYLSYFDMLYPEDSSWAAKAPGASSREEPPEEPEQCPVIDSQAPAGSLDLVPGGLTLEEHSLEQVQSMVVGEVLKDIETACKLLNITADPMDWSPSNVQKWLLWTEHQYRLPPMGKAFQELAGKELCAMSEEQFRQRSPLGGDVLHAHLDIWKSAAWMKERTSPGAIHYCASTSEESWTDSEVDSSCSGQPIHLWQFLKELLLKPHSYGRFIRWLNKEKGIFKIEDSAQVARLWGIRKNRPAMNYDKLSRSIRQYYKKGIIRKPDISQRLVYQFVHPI
The method, boiled down:
as §1

Assay [15] addresses T11, ETV7 (Homo sapiens, UniProt Q9Y603 1-341).
T11 sequence: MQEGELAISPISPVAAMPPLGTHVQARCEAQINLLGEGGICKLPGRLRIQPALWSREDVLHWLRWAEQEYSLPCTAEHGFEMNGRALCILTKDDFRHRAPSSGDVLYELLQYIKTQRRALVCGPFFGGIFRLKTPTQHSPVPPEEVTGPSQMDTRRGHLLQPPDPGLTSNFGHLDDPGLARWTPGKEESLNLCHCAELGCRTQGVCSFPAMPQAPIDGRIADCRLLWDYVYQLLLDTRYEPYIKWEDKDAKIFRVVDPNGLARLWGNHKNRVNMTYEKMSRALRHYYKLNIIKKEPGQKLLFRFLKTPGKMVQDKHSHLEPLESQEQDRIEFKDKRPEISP
The method, boiled down:
as §1

The target of assay [16] is T12, ETV3 (Homo sapiens, UniProt P41162-2 1-143).
T12 sequence: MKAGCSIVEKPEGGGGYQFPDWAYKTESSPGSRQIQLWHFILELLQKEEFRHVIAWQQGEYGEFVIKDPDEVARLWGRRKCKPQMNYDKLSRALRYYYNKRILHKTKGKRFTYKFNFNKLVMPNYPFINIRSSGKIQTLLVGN
An outline of the steps:
as §1

The target in assay [17] is ETV6 (Homo sapiens, UniProt P41212 1-452). An outline of the steps:
as §1

ELF4, sequence (Q99607 whole entry): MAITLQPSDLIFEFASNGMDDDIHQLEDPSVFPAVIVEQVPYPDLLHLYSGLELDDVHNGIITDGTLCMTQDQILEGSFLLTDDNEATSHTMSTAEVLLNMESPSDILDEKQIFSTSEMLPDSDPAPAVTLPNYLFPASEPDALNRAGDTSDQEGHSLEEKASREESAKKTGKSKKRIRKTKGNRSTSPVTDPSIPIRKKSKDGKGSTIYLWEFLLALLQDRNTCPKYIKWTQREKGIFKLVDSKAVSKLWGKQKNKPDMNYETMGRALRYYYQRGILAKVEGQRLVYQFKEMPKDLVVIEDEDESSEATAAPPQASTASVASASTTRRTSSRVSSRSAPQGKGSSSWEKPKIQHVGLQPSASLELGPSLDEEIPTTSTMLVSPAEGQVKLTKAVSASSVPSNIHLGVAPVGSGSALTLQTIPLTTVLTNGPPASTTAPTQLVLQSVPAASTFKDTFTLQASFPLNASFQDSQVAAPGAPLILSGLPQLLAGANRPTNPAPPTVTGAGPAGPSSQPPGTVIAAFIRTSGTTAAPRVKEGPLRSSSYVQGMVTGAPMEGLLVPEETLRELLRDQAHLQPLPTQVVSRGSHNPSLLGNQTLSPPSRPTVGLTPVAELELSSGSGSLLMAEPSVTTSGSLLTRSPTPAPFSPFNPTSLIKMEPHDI
ETV5, sequence (P41161 whole entry): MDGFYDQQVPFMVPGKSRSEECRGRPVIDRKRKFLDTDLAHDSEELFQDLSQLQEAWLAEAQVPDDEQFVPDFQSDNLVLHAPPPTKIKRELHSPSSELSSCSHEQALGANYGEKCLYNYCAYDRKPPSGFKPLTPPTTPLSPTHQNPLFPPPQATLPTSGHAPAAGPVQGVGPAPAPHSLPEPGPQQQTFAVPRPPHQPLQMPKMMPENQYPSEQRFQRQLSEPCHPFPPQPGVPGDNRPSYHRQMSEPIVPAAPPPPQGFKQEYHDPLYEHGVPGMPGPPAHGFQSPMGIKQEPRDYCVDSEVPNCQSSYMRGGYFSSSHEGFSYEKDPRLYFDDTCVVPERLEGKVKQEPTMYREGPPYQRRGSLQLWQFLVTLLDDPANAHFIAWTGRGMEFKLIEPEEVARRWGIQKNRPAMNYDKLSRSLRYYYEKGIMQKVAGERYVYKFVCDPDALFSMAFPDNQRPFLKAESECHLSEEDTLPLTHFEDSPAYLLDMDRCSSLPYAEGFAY
ETV6, sequence (P41212 whole entry): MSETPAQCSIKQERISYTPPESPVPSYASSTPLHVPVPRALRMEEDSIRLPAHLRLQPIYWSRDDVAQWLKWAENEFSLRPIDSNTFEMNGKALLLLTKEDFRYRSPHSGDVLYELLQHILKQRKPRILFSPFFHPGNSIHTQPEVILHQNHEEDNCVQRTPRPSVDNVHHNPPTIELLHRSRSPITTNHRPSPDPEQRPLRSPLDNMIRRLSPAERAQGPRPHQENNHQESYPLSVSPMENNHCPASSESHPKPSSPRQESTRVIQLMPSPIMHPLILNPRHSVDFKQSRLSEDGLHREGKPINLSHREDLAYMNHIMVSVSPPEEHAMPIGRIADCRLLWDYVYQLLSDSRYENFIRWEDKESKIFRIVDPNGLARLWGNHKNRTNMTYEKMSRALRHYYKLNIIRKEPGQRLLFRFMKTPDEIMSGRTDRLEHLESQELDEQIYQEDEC

On to GCCCCG, for which the binding signal is 1.07 fold enrichment (6-mer frequency, TF over GST control) in [1]; 1.06 fold enrichment (6-mer frequency, TF over GST control) in assay [2]; 1.01 fold enrichment (6-mer frequency, TF over GST control) in [3]; 1.08 fold enrichment (6-mer frequency, TF over GST control) in [4]; 1.16 fold enrichment (6-mer frequency, TF over GST control) in assay [5]; 1.02 fold enrichment (6-mer frequency, TF over GST control) in assay [6]. Further, the binding signal in assay [7] was 1.13 fold enrichment (6-mer frequency, TF over GST control); in assay [8], 1.09 fold enrichment (6-mer frequency, TF over GST control); in assay [9], 1.13 fold enrichment (6-mer frequency, TF over GST control); in assay [10] it was 1.08 fold enrichment (6-mer frequency, TF over GST control); in assay [11], 1 fold enrichment (6-mer frequency, TF over GST control); in assay [12], 1.03 fold enrichment (6-mer frequency, TF over GST control). The binding signal in [13] was 1.02 fold enrichment (6-mer frequency, TF over GST control); in [14] it was 1.01 fold enrichment (6-mer frequency, TF over GST control); in assay [15], 1.06 fold enrichment (6-mer frequency, TF over GST control); in assay [16], 1.15 fold enrichment (6-mer frequency, TF over GST control); in assay [17], 1.09 fold enrichment (6-mer frequency, TF over GST control).
